# According to PubChem BioAssay (EPA / NIEHS):
# Inconclusive results are not listed. Active and inactive are the calls of the source. The calls were made as follows, unless noted: active = hit-call score of the fitted dose curve at least 0.9, where 1 is the maximum; inconclusive = response in the unintended direction; inactive = score below 0.9.
# Key:
# [1] = read-out: HMG-CoA synthase (HMGCS2), HMGCS2 (gene 3158); test: CLD_HMGCS2_48hr: CellzDirect (CLD) Gene Expression Assay for HMG-CoA synthase (HMGCS2) at 48 hours (AID 2283711)
# Summary of the method: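 mRNA induction read by qNPA chemiluminescence, 48 h after dosing. Cultured primary human liver cells (two donor preparations) received fresh compound daily over two days against 0.2% DMSO vehicle; morphology-based cytotoxicity noted alongside.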
# [2] = STM_H9_OrnithineISnorm_perc: Stemina devTOX quickPredict H9 human embryonic stem cell (hESC)-based Assay for Ornithine (ORN) Metabolite Biomarker, Normalized (AID 2283712; active = hit-call score of the fitted dose curve at least 0.9, where 1 is the maximum; inactive = score below 0.9;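 also: ornithine released into spent medium during last day measured by mass spectrometry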)
# Summary of the method: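 Ornithine in spent medium from the last 24 h of a 72 h exposure, deproteinised and quantified by UPLC-HRMS against an isotope-labelled internal standard, expressed relative to 0.1% DMSO. Pluripotent H9 cells; compound refreshed every 24 h.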
# [3] = STM_H9_CystineISnorm_perc: Stemina devTOX quickPredict H9 human embryonic stem cell (hESC)-based Assay for Cystine (CYSS) Metabolite Biomarker, Normalized (AID 2283713; active = hit-call score of the fitted dose curve at least 0.9, where 1 is the maximum; inactive = score below 0.9)
# Summary of the method: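 Cystine in spent media from the last 24 h of a 72 h H9 hESC exposure (daily re-dosing), measured by UPLC-HRMS. Values normalized to isotopic internal standard, then to 0.1% DMSO; viability via CellTiter-Fluor.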
# [4] = STM_H9_OrnCyssISnorm_ratio: Stemina devTOX quickPredict H9 human embryonic stem cell (hESC)-based Assay for Ornithine (ORN):Cystine (CYSS) Ratio (AID 2283714)
# Summary of the method: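 H9 hESC, 72h, q24h re-dose; last-day media → acetonitrile deproteinization → UPLC-HRMS. ORN:CYSS ratio from isotope-normalized EIC areas, vs 0.1% DMSO; MTX references on each plate.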
# [5] = Tanguay_ZF_120hpf_ActivityScore_legacy: (Legacy) Oregon State University Tanguay Lab 120 Hour Post-fertilization zebrafish Assay Score for Activity (AID 2283742);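 as to AC50: dechorionated Tropical 5D wild-type zebrafish embryos held singly per well; static exposure from 6 hpf until 120 hpf at 28 °C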
# Summary of the method: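 In this whole-embryo screen, dechorionated zebrafish were exposed from 6 hpf until 120 hpf at 28C under a 0.64% DMSO vehicle. Developmental malformations and death were recorded by brightfield microscopy as binary endpoints.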
# [6] = ArunA_CellTiter_hNC: Viability Assessment in the ArunA Biomedical's Oris Neural Crest (hNC) Cell Migration Assay (AID 2283752)
# Summary of the method: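 After a 72 h chemical exposure, viability of hNC cells is read with CellTiter Aqueous One and fitted as signal loss relative to DMSO. Cells were seeded at 60,000/well on Matrigel and cultured 16 h at 37 C beforehand.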
# [7] = ArunA_CellTiter_hNP: Viability Assessment in the ArunA Biomedical's Oris Neural Crest (hNC) Cell Migration Assay (AID 2283753)
# Summary of the method: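 Viability read with CellTiter 96 Aqueous One after 72 h chemical exposure of human hNP1 neuroprogenitors, which were plated on Matrigel in LIF/bFGF medium 16 h beforehand. Endpoint fitted in positive direction relative to DMSO.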
# [8] = ArunA_Migration_hNP: ArunA Biomedical's Oris Neuroprogenitor (hNP) Cell Migration Assay (AID 2283754)
# Summary of the method: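 Readout is calcein-AM fluorescence (ex494/em517) of cells migrating into the detection zone, relative to DMSO. hNP1 cells (H9-derived) grown on Matrigel behind stoppers 16 h, then stoppers pulled and chemical applied 72 h; cytochalasin D as control.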
# [9] = ArunA_Migration_hNC: ArunA Biomedical's Oris Neural Crest (hNC) Cell Migration Assay (AID 2283755)
# Summary of the method: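 Calcein-AM fluorescence (ex494 nm/em 517 nm) in the stopper-defined detection zone quantifies migration of hNC cells after 72 h chemical exposure; 60,000 cells/well plated on Matrigel with LIF and bFGF, 16 h pre-incubation. DMSO baseline.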
# [10] = ArunA_NOG_NucleusCount: ArunA Biomedical's Neurite Outgrowth (NOG) Assay for Nucleus Count (AID 2283756)
# Summary of the method: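 Viable neuron count, from Hoechst nuclei passing size and intensity gates, imaged at 20x on differentiated H9-derived human neurons. Exposure lasted 48 h from seeding; activity was scored relative to DMSO.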
# [11] = target: Luciferin 4-monooxygenase (Photinus pyralis) (UniProt P08659); test: CCTE_Simmons_QuantiLum_inhib_2: CCTE's Firefly Luciferase Inhibition Assay, Simmons Lab (AID 2283767);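 as to AC50: potency for inhibitors that lower luciferase luminescence relative to DMSO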
# Sequence of Luciferin 4-monooxygenase (Photinus pyralis) (P08659 whole entry, looked up): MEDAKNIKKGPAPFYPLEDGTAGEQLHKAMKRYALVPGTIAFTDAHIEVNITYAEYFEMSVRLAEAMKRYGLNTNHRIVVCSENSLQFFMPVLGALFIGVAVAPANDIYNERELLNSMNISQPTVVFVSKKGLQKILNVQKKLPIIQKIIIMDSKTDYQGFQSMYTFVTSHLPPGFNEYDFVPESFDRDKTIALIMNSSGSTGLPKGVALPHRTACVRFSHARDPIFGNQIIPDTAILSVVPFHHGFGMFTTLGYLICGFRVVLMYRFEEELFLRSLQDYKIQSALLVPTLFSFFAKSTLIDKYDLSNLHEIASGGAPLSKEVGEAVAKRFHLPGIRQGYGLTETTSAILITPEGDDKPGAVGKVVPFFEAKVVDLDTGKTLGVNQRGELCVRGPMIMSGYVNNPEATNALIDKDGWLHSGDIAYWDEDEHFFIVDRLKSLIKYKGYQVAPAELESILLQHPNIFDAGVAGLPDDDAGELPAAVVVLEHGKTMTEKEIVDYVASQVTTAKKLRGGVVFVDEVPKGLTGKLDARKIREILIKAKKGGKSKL
# Summary of the method: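 Eight test concentrations, 5 nM up to 87.5 uM final, preincubated 30min at 37C in the dark with purified luciferase (0.5% DMSO final). Detection reagent (150uM D-luciferin, 147uM dATP, 75uM CoA, pH 7.8) injected per well before kinetic luminescence read; three replicates.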
# [12] = CEETOX_H295R_MTT_cell_viability: Viability Assessment in the CeeTox HT-H295R MTT Assay (AID 2283718; active = hit-call score of the fitted dose curve at least 0.9, where 1 is the maximum; inactive = score below 0.9;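 as to AC50: curve fitted both ways so AC50 may mark viability loss or gain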)
# Summary of the method: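 H295R cells prestimulated 48 h with 10 uM forskolin, then exposed 48 h to test chemical (0.1% DMSO final). Viability by MTT (0.5 mg/ml, 4 h, 37 C), absorbance 570/650 nm; percent change versus DMSO, bidirectional fit.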
# [13] = target: zebrafish Estrogen Receptor (ESR1), esr1 (gene 259252) (UniProt P57717); test: ATG_zfER1_XSP1: Attagene TRANS-FACTORIAL Multi-Species (XSP1) HepG2 Assay for zebrafish Estrogen Receptor (ESR1) (AID 2283772)
# Sequence of zebrafish Estrogen Receptor (ESR1), esr1 (gene 259252) (P57717 whole entry, looked up, the tested form may be a part): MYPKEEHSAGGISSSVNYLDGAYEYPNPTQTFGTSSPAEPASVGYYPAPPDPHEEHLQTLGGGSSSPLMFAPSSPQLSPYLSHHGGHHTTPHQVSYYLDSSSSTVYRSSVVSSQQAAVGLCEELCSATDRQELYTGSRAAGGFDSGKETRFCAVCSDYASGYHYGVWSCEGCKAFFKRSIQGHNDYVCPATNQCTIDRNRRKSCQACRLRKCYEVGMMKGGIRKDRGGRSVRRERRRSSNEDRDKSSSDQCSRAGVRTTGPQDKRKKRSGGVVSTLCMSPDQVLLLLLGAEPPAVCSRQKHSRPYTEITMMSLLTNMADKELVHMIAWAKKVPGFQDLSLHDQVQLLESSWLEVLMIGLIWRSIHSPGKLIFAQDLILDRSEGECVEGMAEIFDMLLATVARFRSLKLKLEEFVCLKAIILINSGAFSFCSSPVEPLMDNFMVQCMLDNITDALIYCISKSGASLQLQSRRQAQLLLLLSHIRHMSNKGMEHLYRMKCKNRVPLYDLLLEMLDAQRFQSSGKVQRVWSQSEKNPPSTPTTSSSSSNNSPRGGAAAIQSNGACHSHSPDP
# Summary of the method: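 HepG2 cells were transiently transfected with multiplexed GAL4-UAS reporter units driven by chimeric NR-GAL4 proteins, dosed for 24 h with 3 nM 6-alpha-fluorotestosterone present, and reporter mRNA quantified by RT-PCR and capillary electrophoresis versus DMSO.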
# [14] = test system: frog Estrogen Receptor (ESR2), gene 100174814; test: ATG_frER2_XSP1: Attagene TRANS-FACTORIAL Multi-Species (XSP1) HepG2 Assay for frog Estrogen Receptor (ESR2) (AID 2283774)
# Summary of the method: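 Multiplexed TRANS-format reporter assay in human hepatoma HepG2: chimeric nuclear receptor-Gal4 activity reported as mRNA induction at 24 h, detected by fluorescent RT-PCR products on capillary electrophoresis and fitted upward from DMSO baseline.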
# [15] = test system: Thyroperoxidase (TPO), gene 445522; test: CCTE_Simmons_GUA_TPO: CCTE's Guaiacol Assay for Thyroperoxidase (TPO) Inhibition, Simmons Lab (AID 2283750)
# Summary of the method: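 Porcine thyroid microsomes (25 ug) in 200mM potassium phosphate, preincubated 30 s at 37C with compound (8 concentrations, 5 nM–87.5 uM) and 35mM guaiacol; 1mM H2O2 starts reaction. Absorbance change at 450nm over first 80 s; loss of signal versus DMSO, three replicates.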
# [16] = test system: zebrafish Estrogen Receptor (ESR2B), gene 317733; test: ATG_zfER2b_XSP1: Attagene TRANS-FACTORIAL Multi-Species (XSP1) HepG2 Assay for zebrafish Estrogen Receptor (ESR2B) (AID 2283773)
# Summary of the method: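 Human hepatoma HepG2, transiently transfected with multi-reporter units; exogenous zebrafish ESR2B-Gal4 activity measured. Exposure 24 h alongside 3 nM 6-alpha-fluorotestosterone to partly stimulate AR.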
compound,measurement,setting,value
COc1ccc(-c2ccccc2)cc1NNC(=O)OC(C)C,outcome,[1],inactive
same,AC50,[2],42.1 µM (active)
same,AC50,[3],30.5 µM (active)
same,AC50,[4],36.1 µM (active)
same,outcome,[5],inactive
same,outcome,[6],inactive
same,outcome,[7],inactive
same,outcome,[8],inactive
same,outcome,[9],inactive
same,outcome,[10],inactive
same,AC50,[11],0.556 µM (active)
CCNP(=S)(OC)O/C(C)=C/C(=O)OC(C)C (stereo not drawn),AC50,[2],50 µM (active)
same,AC50,[3],75.5 µM (active)
same,AC50,[4],72.6 µM (active)
same,outcome,[12],inactive
same,outcome,[5],inactive
same,outcome,[11],inactive
CCOP(=S)(OCC)Oc1nc(Cl)n(C(C)C)n1,outcome,[2],inactive
same,AC50,[3],50.5 µM (active)
same,AC50,[4],54.9 µM (active)
same,outcome,[12],inactive
same,outcome,[5],inactive
same,outcome,[11],inactive
CCCCC(C#N)(Cn1cncn1)c1ccc(Cl)cc1 (stereo not drawn),AC50,[2],76 µM (active)
same,outcome,[3],inactive
same,AC50,[4],77.9 µM (active)
same,outcome,[12],inactive
same,outcome,[5],inactive
Cn1c(-c2ccccc2)cc(-c2ccccc2)[n+]1C,AC50,[2],25.3 µM (active)
same,AC50,[3],10.9 µM (active)
same,AC50,[4],20 µM (active)
same,outcome,[5],inactive
CC1(C)CCC(=Cc2ccc(Cl)cc2)C1(O)Cn1cncn1 (stereo not drawn),AC50,[2],78.2 µM (active)
same,AC50,[3],28.9 µM (active)
same,AC50,[4],35 µM (active)
same,outcome,[12],inactive
same,outcome,[5],inactive
same,outcome,[13],inactive
same,AC50,[14],56.6 µM (active)
CN/C(=N\[N+](=O)[O-])NCc1cnc(Cl)s1,outcome,[12],inactive
same,outcome,[5],inactive
CC(C)N1C(=O)N(c2ccccc2)CSC1=NC(C)(C)C,outcome,[5],inactive
COP(=S)(OC)Oc1ccc([N+](=O)[O-])c(C)c1,outcome,[12],inactive
same,outcome,[5],inactive
same,outcome,[15],inactive
same,outcome,[11],inactive
same,outcome,[13],inactive
same,AC50,[16],74.4 µM (active)
same,AC50,[14],65.9 µM (active)
N#Cc1c[nH]cc1-c1cccc2c1OC(F)(F)O2,AC50,[2],38.3 µM (active)
same,AC50,[3],29.4 µM (active)
same,AC50,[4],32.8 µM (active)
same,AC50,[5],26.9 µM (active)
O=c1n(Cl)c(=O)n(Cl)c(=O)n1Cl,outcome,[5],inactive
same,outcome,[11],inactive
Clc1cccc(C(Cl)(Cl)Cl)n1,AC50,[2],19.7 µM (active)
same,outcome,[3],inactive
same,outcome,[5],inactive
COC(=O)c1c(C(F)F)nc(C(F)(F)F)c(C2=NCCS2)c1CC(C)C,AC50,[12],38.8 µM (active)
same,outcome,[5],inactive
Nc1cnn(-c2ccccc2)c(=O)c1Cl,outcome,[12],inactive
same,outcome,[5],inactive
Cc1cnc(C2=NC(C)(C(C)C)C(=O)N2)c(C(=O)O)c1 (stereo not drawn),outcome,[5],inactive
same,outcome,[11],inactive
CCSC(=O)N1CCCCCC1,outcome,[12],inactive
same,outcome,[5],inactive
CCOc1cc(C(C)(C)C)ccc1C1COC(c2c(F)cccc2F)=N1 (stereo not drawn),outcome,[12],inactive
same,outcome,[5],inactive
